Measurements: PubChem BioAssay AID1159580 (chemical genetic matrix, 2015)
Several values for one entry are separate records, joined by “and”; a condition that tells them apart may be missing. Identical values can stand only once. Out of some 5,500 compounds screened, about 2,000 (36%) were called active. Inconclusive results (about 18%) are left out. Rule as the data show it: active = normalized growth mostly below about 0.91 (no sharp cut-off); inconclusive = no clear call, values can overlap the other calls; inactive = mostly above about 0.92. This is one part of the list.

Assay: chemical genetic growth profiling, strain panel (AID 1159580);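 also: tested at 20 µM; growth read once vehicle control cultures reached saturation at 30 °C; 1 = growth at the plate median or of vehicle wells; lower values mean less growth of the strain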
Details: S. cerevisiae deletion strains, growth OD

Measured: normalized growth

CCCCCC(=O)O[C@]1(C(C)=O)CCC2C3CCC4=CC(=O)CC[C@]4(C)C3CC[C@@]21C (some centres undefined)
inactive: locus YAL013W, strain DEP1, hits give low values 1.02 | locus YAL021C, strain ccr4, hits give low values 1 | locus YAL026C, strain drs2, hits give low values 1.03 | locus YAL030W, strain snc1, hits give low values 1 | locus YBL061C, strain skt5, hits give low values 1 | locus YBR009C, strain hhf1, hits give low values 1.01 | locus YBR021W, strain FUR4, hits give low values 0.948 | locus YBR023C, strain chs3, hits give low values 0.985 | locus YBR171W, strain sec66, hits give low values 0.993 | locus YBR229C, strain ROT2, hits give low values 1.01 | locus YBR231C, strain swc5, hits give low values 0.991 | locus YBR279W, strain paf1, hits give low values 1 | locus YCL011C, strain gbp2, hits give low values 1.01 | locus YCL016C, strain dcc1, hits give low values 1 | locus YCL029C, strain bik1, hits give low values 1.01 | locus YCL061C, strain MRC1, hits give low values 0.971 | locus YCL069W, strain vba3, hits give low values 1.01 | locus YCR088W, strain abp1, hits give low values 0.995 | locus YDL005C, strain med2, hits give low values 0.996 | locus YDL035C, strain GPR1, hits give low values 1.02 | locus YDL040C, strain nat1, hits give low values 1.01 | locus YDL074C, strain BRE1, hits give low values 1.01 | locus YDL101C, strain DUN1, hits give low values 1.01 | locus YDL134C, strain PPH21, hits give low values 1.01 | locus YDL185W, strain tfp1, hits give low values 1.02 | locus YDL192W, strain arf1, hits give low values 1.01 | locus YDR001C, strain nth1, hits give low values 1.01 | locus YDR069C, strain doa4, hits give low values 0.995 | locus YDR101C, strain arx1, hits give low values 1.01 | locus YDR137W, strain rgp1, hits give low values 1.01 | locus YDR150W, strain NUM1, hits give low values 1.02 | locus YDR159W, strain sac3, hits give low values 0.976 | locus YDR162C, strain NBP2, hits give low values 0.996 | locus YDR195W, strain ref2 1.02 | locus YDR297W, strain sur2, hits give low values 1 | locus YDR318W, strain mcm21, hits give low values 1 | locus YDR334W, strain swr1, hits give low values 0.999 | locus YDR335W, strain msn5, hits give low values 1.01 | locus YDR388W, hits give low values 1.01 | locus YDR392W, strain spt3, hits give low values 0.91 | locus YDR502C, strain sam2, hits give low values 1.01 | locus YEL003W, strain gim4, hits give low values 1.02 | locus YEL037C, strain rad23, hits give low values 1 | locus YEL061C, strain CIN8 (second series), hits give low values 1 | locus YEL061C, strain CIN8, hits give low values 1 | locus YER015W, strain faa2, hits give low values 0.997 | locus YER016W, strain bim1, hits give low values 0.988 | locus YER110C, hits give low values 1.02 | locus YER111C, strain swi4, hits give low values 0.991 | locus YER155C, strain BEM2 (second series), hits give low values 1.01 | locus YER155C, strain BEM2, hits give low values 1.01 | locus YER167W, strain BCK2, hits give low values 1.01 | locus YFR010W, strain ubp6, hits give low values 1.02 | locus YGL078C, strain dbp3, hits give low values 1.01 | locus YGL086W, strain mad1, hits give low values 1.01 | locus YGL167C, strain pmr1, hits give low values 0.989 | locus YGL173C, strain kem1, hits give low values 1.01 | locus YGL227W, strain vid30, hits give low values 1 | locus YGL240W, strain doc1, hits give low values 0.976 | locus YGL248W, strain PDE1, hits give low values 1.01 | locus YGL253W, strain hxk2, hits give low values 1.01 | locus YGR135W, strain pre9, hits give low values 1.01 | locus YGR252W, strain gcn5, hits give low values 0.974 | locus YHR013C, strain ard1, hits give low values 1.01 | locus YHR027C, strain rpn1, hits give low values 0.999 | locus YHR030C, strain SLT2, hits give low values 1.03 and 0.978 | locus YHR079C, strain IRE1 (second series), hits give low values 1.01 | locus YHR079C, strain IRE1, hits give low values 0.976 | locus YHR094C, strain hxt1, hits give low values 1 | locus YHR129C, strain ARP1, hits give low values 1.01 | locus YHR142W, strain chs7, hits give low values 1.02 | locus YHR200W, strain rpn10, hits give low values 1.01 | locus YIL066C, strain RNR3, hits give low values 1.02 | locus YIL073C, strain SPO22, hits give low values 1.04 | locus YIL125W, strain kgd1, hits give low values 1.01 | locus YIR030C, strain dcg1, hits give low values 1.01 | locus YJL092W, strain hpr5, hits give low values 1.01 | locus YJL095W, strain BCK1 (second series), hits give low values 1 | locus YJL095W, strain BCK1, hits give low values 1.02 and 0.987 | locus YJL115W, strain asf1, hits give low values 1 | locus YJL129C, strain trk1, hits give low values 0.946 | locus YJL134W, strain LCB3, hits give low values 0.98 | locus YJL154C, strain vps35, hits give low values 1.02 | locus YJL164C, strain tpk1, hits give low values 1.01 | locus YJL166W, strain qcr8, hits give low values 1 | locus YJL168C, strain set2, hits give low values 1.01 | locus YJL187C, strain SWE1 (second series), hits give low values 1.01 | locus YJL187C, strain SWE1, hits give low values 0.997 | locus YJR043C, strain POL32, hits give low values 1.01
